Screening results (PubChem)
HttQ103 aggreg: inhibitors of mutant huntingtin aggregate formation in PC12 cells; actives 1.1% (n = 220,000); PC12 HttQ103-GFP aggregates, Acumen cytometry, 40 h; Potency, µM (doses to about 46.1 µM), without a hit: at the highest dose activity change, negative = inhibition, hits mostly inhibitors; AID 1688; further: potency means the concentration at half of the fitted maximal effect; on the % scale 0 is the no-effect control and ±100 the full control effect; nearly all actives have a fitted effect of over 60% in size
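Ecdysone-promoter PC12 model expressing HTT exon 1 Q103 fused to GFP, induced by tebufenozide at 100 nM final. Compounds titrated; aggregates sized 1–25 µm scored on a 488 nm laser cytometer.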
ERK EGF block: EGF-driven ERK pathway inhibition; actives 0.41% (n = 130,000); AID 1454; Potency, µM (titrated, usually from 11.5 µM), inactives show at the top dose activity change, negative = inhibition, actives largely listed as inhibitors; HEK293-V1b, EGF-stimulated phospho-ERK AlphaScreen;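 further: potency means the concentration at half of the fitted maximal effect; plate controls were stimulated vehicle wells for no effect and unstimulated vehicle basal for full effect; nearly all actives have a fitted effect of over 55% in size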
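Compounds are titrated over HEK293-V1b cells kept overnight in 1% FBS. After 30 min at 37C, EGF (25 nM final) triggers ERK phosphorylation for 5 min, measured by AlphaScreen in lysates.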
GLA inh pH 4.5: blocks human alpha-galactosidase A at pH 4.5. purified enzyme, 4-MU-alpha-Gal fluorescence, pH 4.5. 230,000 tested, under 10 active. P06280. activity change, negative = inhibition, % at 105 µM;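 further: 0% = full activity with enzyme and -100% = basal without enzyme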
GLA spleen mod: inhibits or activates alpha-galactosidase in human spleen homogenate; P06280; human spleen homogenate, 4MU-alpha-Gal fluorescence, 40 min; Potency, µM (highest dose often 80 µM), inactives show at the highest dose activity change, negative = inhibition, most hits filed as inhibitors; actives 0.008% (n = 240,000); AID 2107;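 further: potency means the concentration at half of the fitted maximal effect; 0% = enzyme with vehicle and -100% = no enzyme basal signal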
Target sequence (P06280 32-429 limits assumed): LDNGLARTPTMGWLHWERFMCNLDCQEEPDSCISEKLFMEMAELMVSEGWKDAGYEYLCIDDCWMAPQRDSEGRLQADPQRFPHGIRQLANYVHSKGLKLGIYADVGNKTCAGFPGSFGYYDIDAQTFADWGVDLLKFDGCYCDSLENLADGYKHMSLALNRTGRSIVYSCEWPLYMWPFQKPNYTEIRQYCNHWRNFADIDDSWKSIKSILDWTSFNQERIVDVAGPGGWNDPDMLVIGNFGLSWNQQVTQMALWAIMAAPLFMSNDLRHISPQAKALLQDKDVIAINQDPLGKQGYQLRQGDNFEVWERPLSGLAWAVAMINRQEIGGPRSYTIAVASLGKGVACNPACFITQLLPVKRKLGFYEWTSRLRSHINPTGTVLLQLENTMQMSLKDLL
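Human spleen homogenate (1 ug) was the enzyme source, with 4-methylumbelliferyl-alpha-D-galactopyranoside (1 mM final) in pH 5.0 citrate buffer with 0.01% Tween-20. Compounds were titrated; after 40 min at 37C, NaOH/glycine stop, 4-MU fluorescence read; AC50 from Hill fits.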
HTT cytoprotect: protects HTT-Q103 PC12 cells, measured by ATP. Potency, µM (titrated, usually from 56.4 µM), for the others: cytoprotection (ATP increase), usual class: activators. PC12 HTT-Q103 induced, cytoprotection, ATP luminescence, 40 h. actives 0.14% (n = 230,000); further: potency means the concentration at half of the fitted maximal effect; % of control where 0% means no effect; nearly all actives have a fitted effect of over 45% in size
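Huntington model: PC12 line, ecdysone-inducible HTTQ103 exon1–GFP, tebufenozide 100 nM. Test articles in a dose series. Endpoint luminescence from cellular ATP.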
Active calls of the source: *; ? = inconclusive; nt = no result shown; [ ] = remark or other dose. The list is not random: actives were taken first. Their share in the collection is about 1.2%. The call rests on the fitted dose curve; in most records, active means well fitted curve in the direction sought with a large enough effect; inconclusive means small, poorly fitted or top-dose-only effect, or another doubt; inactive means no such curve, though single readings can be large; an effect the other way counts as inactive or inconclusive.

SMILES	HttQ103 aggreg	ERK EGF block	GLA inh pH 4.5	GLA spleen mod	HTT cytoprotect
COc1cc(/C=C2/SC(=S)N(C)C2=O)ccc1OC(=O)c1ccco1	-11%	-2%	-2	-10%	3%[10 µM]
COc1cccc2c1CCCC2CCCN1CCN(C2CCCCC2)CC1 (centres undefined)	nt	nt	nt	-1%	nt
O=C(Nc1cccc(Cl)c1)OCC#CCCl	nt	nt	nt	14%	nt
CCOC(=O)/C=C/S(=O)(=O)c1ccc(NC(C)=O)cc1	4µM*	nt	-9	-3%	-162%
COc1ccc(OC)c(CNc2nc3ccccc3n2CCN2CCCCC2)c1	6%	nt	-8	-1%	7%
O=C(c1ccco1)N1CCN(c2ncnc3sc4c(c23)CCC4)CC1	-27%	nt	-6	1%	-3%
CCCCC(CC)COC(=O)COc1ccc(Cl)cc1Cl (centres undefined)	nt	nt	nt	-1%	5%
CCN(CC)S(=O)(=O)c1ccc(N/N=C/c2cc(OC)c(OC)cc2OC)nc1	9%	2%	21	0%	nt
Cc1ccc(NC(=S)NCCC2=CCCCC2)cc1	13µM*	0%	-7	1%	-84%
CCN(CC)C[C@@H](O)CN1CCCCc2nc(C)c(C)cc21	nt	nt	nt	-3%[17.5 µM]	13%[10 µM]
CC(C)(C)C(=O)NC(=S)NNC(=O)c1ccncc1	22%[9.22 µM]	nt	-7	14%	-36%
CC(C)(CO)[C@@H](O)C(=O)NCCC(=O)NCCSSCCNC(=O)CCNC(=O)[C@H](O)C(C)(C)CO	-10%	nt	nt	nt	27%
CC1CNCCN1S(=O)(=O)c1cccc2cnccc12 (centres undefined)	?	-9%[57.5 µM]	-6	-17%	-45%
O=c1c2cc(Cl)ccc2nc(-c2ccc([N+](=O)[O-])cc2)n1O	10µM*	5%	5	-3%	-71%
CCOC(=O)C12CC1/C(=N\O)c1ccccc1O2 (centres undefined)	nt	nt	nt	-4%	-11%
C=CCc1cccc(/C=N/NC(=O)C(=O)Nc2ccc(C)cc2)c1O	nt	-8%	9	3%	nt
O=C1/C(=C/c2ccncc2)CCC/C1=C\c1ccncc1	?	22µM*	0	-16%	?
c1ccc(Oc2nc(NC3CCCCC3)c3[nH]cnc3n2)cc1	nt	nt	-3	9%	nt
CCC(C)(C)c1ccc(OCCCC[n+]2cccc(C)c2C)c(C(C)(C)CC)c1	-31%[9.22 µM]	32µM*	-8	3%	-51%[10 µM]
CCc1nc2ccccc2c(=O)n1NC(=O)c1c(O)c2ccccc2n(CC)c1=O	3%[9.22 µM]	-8%	-2	-3%	21%[10 µM]
Cn1c2ccccc2c2cc(C(=O)NNC(=O)CCl)sc21	16µM*	11%	-13	-7%	-35%
COc1cccc(/C=N/NC(=O)CNC(=O)C2COc3ccccc3O2)c1O (centres undefined)	13µM*	7%	-4	-1%	34%[10 µM]
COC(=O)N1CCC2(CC1)CCN(c1ccncc1)CC2	nt	11%	nt	4%	17%
Cc1nn(-c2ccccc2)c(Cl)c1C(=O)OC(C)C(=O)NC(=O)NC1CCCCC1 (centres undefined)	11µM*	nt	-9	6%	-56%
CCC(C(=O)O)C1OC(C(C)C(O)C(C)C(=O)C(CC)C2OC3(C=CC(O)C4(CCC(C)(C5CCC(O)(CC)C(C)O5)O4)O3)C(C)CC2C)C(C)CC1C (centres undefined)	1.8µM*	nt	nt	nt	-96%
SMILES	HttQ103 aggreg	ERK EGF block	GLA inh pH 4.5	GLA spleen mod	HTT cytoprotect
COc1ccc(C(=O)NN/C(C)=C/C(=O)C(F)(F)C(F)(F)C(F)(F)F)cc1	11µM*	10%	-10	12%	41%[10 µM]
Nc1ncn([C@@H]2O[C@H](CO)[C@@H](O)[C@H]2O)c(=O)n1	13µM*	16%	3	-3%	-111%
Clc1ccc(-n2ncc3c(N4CCCCCC4)ncnc32)cc1	-23%	nt	4	3%	-23%[10 µM]
CCC(=O)NC(c1ccc(C)cc1)c1cc([N+](=O)[O-])c2cccnc2c1O (centres undefined)	7.9µM*	3%	-8	0%	-50%[10 µM]
CN(C)C1CCN(CCCOc2ccc(-c3ccc(C#N)cc3)cc2)C1 (centres undefined)	nt	nt	nt	8%	nt
O=S(=O)(Nc1ccc2c(c1)OCCO2)c1ccc(Br)s1	13µM*	nt	3	0%	-14%
Cc1cc(C)nc(Sc2ncnc(N)c2[N+](=O)[O-])n1	10µM*	-11%	4	1%	4%[10 µM]
CC(C(=O)NCCC1=CCCCC1)N1C(=O)c2ccccc2C1=O (centres undefined)	5.6µM*	nt	-8	-11%	-61%[10 µM]
Cc1cccc(-c2cc3nc(C)c(C)c(NCCCn4ccnc4)n3n2)c1	-2%[9.22 µM]	32µM*	2	10%	4%[10 µM]
O=C(O)c1ccccc1C(=O)Nc1ccccc1	10%	nt	-10	-5%	11%[10 µM]
O=C(CSc1nnc(-c2ccncc2)n1Cc1ccco1)OC1CCCCC1	4%	nt	-1	-4%	-5%
CC(C)C1=CC2=CC[C@H]3[C@@](C)(CCC[C@]3(C)C(=O)O)[C@@H]2CC1	nt	nt	nt	nt	5%
O=C(Nc1ccc(F)cc1)Nc1cc(OCC(F)(F)F)cc(OCC(F)(F)F)c1	3.5µM*	3%	0	1%	-67%[10 µM]
CCC(=O)N1CCc2cc(S(=O)(=O)Nc3ccc4c(c3)OCCO4)ccc21	7.9µM*	nt	-4	-1%	26%
CCCCSc1nc(N)c(C#N)c(-c2cccs2)c1C#N	35µM*	nt	-15	-17%	-54%
CC(C)C[C@H](N)C(=O)N[C@H](C(=O)N[C@H](C(=O)N[C@@H](Cc1ccc(O)cc1)C(=O)N1CCC[C@H]1C(=O)N[C@@H](Cc1c[nH]c2ccccc12)C(=O)N[C@H](C(=O)N[C@@H](CCC(N)=O)C(=O)N[C@@H](CCCN=C(N)N)C(=O)O)[C@@H](C)O)C(C)C)C(C)C	nt	nt	nt	1%	-32%
CCN1/C(=C/c2cc[n+](C)cc2)C=Cc2cc(C)ccc21	8.9µM*	16µM*	-9	-3%	-59%[10 µM]
CC(C)c1onc(C(=O)NCCc2ccccc2)c1[N+](=O)[O-]	-5%	-3%	2[21.1 µM]	4%	12%
